Screening results from PubChem.
Compounds with a hit are over-represented: about 21% of the library has one in this group of screens.
VP16 counter = counter-screen for ROR gamma inhibitors: Gal4-VP16 reporter; hit rate 3.5% among 310,000; Drosophila S2 Gal4-VP16 UAS-luciferase, luminescence, 20 h; Potency, µM (series often up to 53.6 µM), without a hit: at the top dose activity, negative = inhibition, hits mostly inhibitors;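 also: Gal4-VP16 expression switched on by copper sulfate through the metallothionein promoter; potency is read from the fitted curve at half-maximal effect; nearly all actives have a fitted effect of over 50% in size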
TDP1 cell noCPT = qHTS for Inhibitors of human tyrosyl-DNA phosphodiesterase 1 (TDP1): qHTS in cells in absence of CPT; DT40 Tdp1-/- hTDP1 cells, no CPT, ATP luminescence, 48 h; Potency, µM (highest dose often 46.2 µM), without a hit: top-dose activity change, negative = growth inhibition, most hits filed as inhibitors; hit rate 15% among 420,000; AID 686978, 2013; also: potency is read from the fitted curve at half-maximal effect; nearly all actives have a fitted effect of over 55% in size
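Growth of hTDP1-complemented DT40 Tdp1-knockout cells is measured by ATP luminescence after at least 48 hr compound exposure at 37 °C, with DMSO substituting for the 20 nM CPT used in the parallel screen.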
IL1B secr inh = inflammasome signaling inhibition, IL-1 beta readout; THP-1 LPS/ATP IL-1B secretion, AlphaLISA, 16 h; active compounds read low; activity change, % at 57.5 µM; hit rate 4.7% among 360,000; AID 743279; in the data active = activity change below about -50%; inconclusive = mostly about -30% to -49%
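THP-1 cells pretreated 1 hr with compounds (up to 57.5 uM final), then stimulated with LPS (250 ng/mL final) plus ATP (1.25 mM final); secreted IL-1B measured by AlphaLISA after 16 hr, decreased signal indicating inhibition.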
ELG1 DNA repair = blocks ELG1-dependent DNA repair in HEK293T cells; HEK293T ELG1-luciferase reporter, luminescence, 16 h; DNA damage induced by 5-fluorouridine; Potency, µM (highest dose often 46.1 µM), for the others: at the top dose activity change, negative = inhibition, actives largely listed as inhibitors; hit rate 2.3% among 330,000; also: potency is read from the fitted curve at half-maximal effect; nearly all actives have a fitted effect of over 55% in size
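5-Fluorouridine DNA damage + compound/DMSO, 2,000 cells/well, 16 h, 37 °C/5% CO2. ONE-Glo, 30 min RT, luminescence. Readout = decrease in reporter signal.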
DT40 TDP1 CPT = growth inhibition of DT40 Tdp1-/-;hTDP1 cells with camptothecin (screen for TDP1 inhibitors) | chicken DT40 Tdp1-/-;hTDP1 cells + 20 nM CPT, ATP luminescence, 48 h | Potency, µM (doses to about 46.2 µM), inactives show at the top dose activity change, negative = growth inhibition, most hits filed as inhibitors | hit rate 12% among 420,000 | AID 686979; also: potency is read from the fitted curve at half-maximal effect; nearly all actives have a fitted effect of over 55% in size
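Chicken DT40 Tdp1-/- cells complemented with human TDP1, 400 cells/well, exposed to compounds plus 20 nM camptothecin for at least 48 h at 37 C; viability read as ATP content by CellTiter-Glo luminescence.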
RORg inh = inhibitors of mouse ROR gamma transcriptional activity; P51450; Drosophila S2 Gal4-RORgamma UAS-luciferase reporter, 20 h; Potency, µM (series often up to 53.6 µM), for inactives: at the top dose activity change, negative = inhibition, most hits filed as inhibitors; hit rate 5.4% among 310,000; also: potency is read from the fitted curve at half-maximal effect; nearly all actives have a fitted effect of over 60% in size
Target sequence (P51450 whole entry, looked up, the tested form may be a part): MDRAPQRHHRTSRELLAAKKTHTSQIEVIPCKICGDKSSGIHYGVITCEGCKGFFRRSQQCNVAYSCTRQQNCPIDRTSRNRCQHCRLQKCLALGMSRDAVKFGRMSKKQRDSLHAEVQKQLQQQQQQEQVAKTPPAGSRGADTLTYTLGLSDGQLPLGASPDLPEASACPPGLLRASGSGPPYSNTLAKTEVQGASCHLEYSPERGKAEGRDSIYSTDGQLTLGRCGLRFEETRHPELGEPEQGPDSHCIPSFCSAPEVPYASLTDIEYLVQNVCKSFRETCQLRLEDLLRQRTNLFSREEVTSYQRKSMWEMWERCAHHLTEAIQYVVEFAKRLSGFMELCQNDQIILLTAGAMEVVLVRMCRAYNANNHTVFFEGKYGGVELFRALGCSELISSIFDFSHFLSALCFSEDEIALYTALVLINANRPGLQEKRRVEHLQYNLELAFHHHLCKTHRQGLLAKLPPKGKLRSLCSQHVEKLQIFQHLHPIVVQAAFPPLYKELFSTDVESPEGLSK
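A Gal4/UAS one-hybrid system in insect cells: metallothionein-promoter Gal4–ROR gamma fusion plus Photinus luciferase reporter. Copper sulfate 700 uM final, 20 hr ambient incubation, luminescent detection after 10 min with reagent.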
* marks the source's active call; other numbers are inactive results; ? = inconclusive; . = no result shown; ! = not confirmed by another sample; [ ] = another dose, or the depositor's remark. Unless noted, calls follow the shape of the dose curve; as a rule, active = well fitted curve in the direction sought with a large enough effect; inconclusive = small, poorly fitted or top-dose-only effect, or another doubt; inactive = no such curve, though single readings can be large; an effect the other way counts as inactive or inconclusive. % is scaled to controls: 0 for no effect and ±100 for the full control effect.

SMILES	VP16 counter	TDP1 cell noCPT	IL1B secr inh	ELG1 DNA repair	DT40 TDP1 CPT	RORg inh
O=C(Nc1cccc(Cl)c1Cl)C1CCCC1	.	-6.7%	16.5	.	4.4%	.
O=C(c1ccoc1)N1CCC2(CC1)Oc1ccc(F)cc1C(=O)C21CC(c2cccnc2)=NO1 (stereo not given)	-1.2%	?	-17.4	?	?	15.4%
CC(c1ccc(Cl)cc1)n1c(-c2ccc3ccccc3n2)n[nH]c1=S (stereo not given)	4.47µM*	-20.5%	20.8	-0.3%	-14.3%	1.78µM*
COc1cccc(-c2ccnc(-n3ncc(C(=O)NCc4cccnc4)c3C3CC3)n2)c1	.	?	.	.	-8.6%[9.04 µM]	.
Cc1ccccc1OCC(=O)NCCC1=CCCCC1	?	?	-2.5	16.8%	?	?
O=C(c1sccc1-c1ccccc1)N1CCN(S(=O)(=O)c2ccccc2)CC1	9.7%	23.1µM*	6.3	0.4%	?	-29.3%
COc1cc(CN2CCC(C(=O)NC(c3ccc(F)cc3)c3ccc4ccccc4n3)CC2)cc(OC)c1 (stereo not given)	.	2.91µM*	-15.2	.	3.66µM*	.
COc1ccc(-c2[nH]ncc2-c2nc(C)cs2)c(O)c1	-2.7%	-23.1%	-13.4	-11.8%	-3.9%	?
CCC1=C2CC[C@H]3C(=O)N(CC(=O)OC)C(=O)[C@H]3[C@H]2[C@@]2(C)C(=O)N(Cc3ccccc3)C(=O)N2C1=O	-0.4%	.	.	.	.	-4.3%
COc1cc(NC(=O)C2CCC(CNc3c(N4CCC(C)CC4)c(=O)c3=O)CC2)cc(OC)c1 (stereo not given)	-8.4%	-7.0%	-62.3*!	?	?	-29.4%
COC(=O)CSC1=C(C#N)C(=O)NC(c2ccccc2)S1 (stereo not given)	1.7%	2.06µM*	?	19.2%	2.59µM*	-11.0%
Cc1ncc(CN2CCCC(C(=O)Nc3ccc(-c4cccc(F)c4)cc3)C2)s1 (stereo not given)	-3.1%	?	?	-7.8%	?	22.2%
CCOC(=O)c1[nH]c(C)c(C(=O)NCCc2ccccc2)c1C	.	-11.7%	.	.	-13.6%	.
CCCNC(=O)c1c(N)n(-c2cccc(OC)c2)c2nc3ccccc3nc12	-20.1%	?	-70.9*	16.4µM*	?	41.6%
Cc1ccccc1CNC(=O)c1ccc(CSCc2ccccc2)cc1	3.7%	20.6µM*	-22.8	?	?	15.6%
O=C(Cn1nnc(-c2ccccc2Cl)n1)Nc1cccc(S(=O)(=O)N2CCCC2)c1	.	20.6µM*	?	23.1µM*	23.1µM*	.
CC(C)c1cc(C(=O)NC2CCCc3c2cnn3-c2ccccc2F)no1 (stereo not given)	11.2µM*	?	-4.2	?	?	-28.9%
Cc1ccc(C(=O)CSc2nc(-c3ccccc3)ccc2C#N)cc1	6.5%	?	18.8	0.2%	?	6.9%
CN(C)S(=O)(=O)N(CC(=O)N1CCN(Cc2ccccc2)CC1)c1ccccc1	-1.4%	-11.7%	15.9	-5.9%	?	4.2%
CN1CCN(S(=O)(=O)c2ccc(N3CCN(S(=O)(=O)/C=C/c4ccccc4)CC3)nc2)CC1	-19.2%	?	-7.9	-4.0%	18.4µM*	-18.8%
CCOC(=O)c1ccc(Nc2nnc(C)c3ccccc23)cc1	0.4%	16.4µM*	-26.4	-10.1%	-11.6%	28.7%
CC1CCC2C(C1)OS(=O)(=O)NC2(C)C (stereo not given)	-4.2%	.	.	3.0%	.	-12.6%
COCCCNC(=O)CC1C[C@H](C(=O)N(C(C)C)C(C)C)[C@@]2(C)c3[nH]c4ccc(OC)cc4c3CCN2C1=O (stereo not given in full)	.	?	-0.2	?	-16.0%	.
Cc1ccc(NC(=O)CCc2nnc3ccc(N4CCC5(CC4)OCCO5)nn23)nc1	-1.5%	-3.0%	-6.5	5.8µM*	-13.4%	-10.4%
COc1ccc(CNC(=O)COC(=O)c2ccc(S(=O)(=O)N3CCCCC3)cc2)cc1	.	-21.2%	5.9	7.5%	1.6%	.
CN(C)c1ccc2c(c1)OC(N)=C(C#N)C2c1cccc(F)c1 (stereo not given)	-10.0%	0.0206µM*	-21.5	-9.0%	0.0206µM*	2.6%
CC(C)CC(=O)n1nc(-c2ccco2)nc1NCc1ccc(Cl)cc1	.	-23.1%	.	.	?	.
